RORgamma inh: blocks mouse ROR gamma transcriptional activity | P51450 | 310,000 compounds, 5.4% hits | Potency, µM (top dose mostly 53.6 µM), for the others: top-dose activity change, negative = inhibition, actives largely listed as inhibitors | AID 2551 | Drosophila S2 Gal4-RORgamma UAS-luciferase reporter, 20 h; also: potency is read from the fitted curve at half-maximal effect; nearly all actives have a fitted effect of over 60% in size
Target sequence (P51450 whole entry, looked up, the tested form may be a part): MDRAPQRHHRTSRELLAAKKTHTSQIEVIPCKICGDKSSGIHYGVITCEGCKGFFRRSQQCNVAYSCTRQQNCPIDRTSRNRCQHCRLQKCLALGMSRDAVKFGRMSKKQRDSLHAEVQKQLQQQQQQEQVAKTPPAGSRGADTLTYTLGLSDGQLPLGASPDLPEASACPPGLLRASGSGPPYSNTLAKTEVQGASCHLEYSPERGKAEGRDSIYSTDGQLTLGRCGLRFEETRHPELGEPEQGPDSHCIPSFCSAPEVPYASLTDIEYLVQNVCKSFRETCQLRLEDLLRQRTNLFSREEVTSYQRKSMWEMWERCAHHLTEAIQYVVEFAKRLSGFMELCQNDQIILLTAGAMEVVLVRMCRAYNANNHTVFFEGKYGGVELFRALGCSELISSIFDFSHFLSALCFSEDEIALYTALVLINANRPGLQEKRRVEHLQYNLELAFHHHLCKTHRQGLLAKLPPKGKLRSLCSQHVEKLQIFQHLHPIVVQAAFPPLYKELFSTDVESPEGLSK
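Stably transfected Drosophila Schneider cells are the test system, with ROR gamma fused to Gal4 and luciferase under UAS control; luminescence is read after 20 hr of 700 uM copper sulfate induction at ambient temperature.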
DT40 TDP1 CPT: DT40-hTDP1 cell growth loss with CPT; chicken DT40 Tdp1-/-;hTDP1 cells + 20 nM CPT, ATP luminescence, 48 h; 420,000 compounds, 12% hits; AID 686979; Potency, µM (series often up to 46.2 µM), for inactives: at the highest dose activity change, negative = growth inhibition, hits mostly inhibitors; also: potency is read from the fitted curve at half-maximal effect; nearly all actives have a fitted effect of over 55% in size
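Cell growth measured by CellTiter-Glo luminescence after a minimum 48 h, 37 C compound exposure with 20 nM CPT in Tdp1-knockout DT40 cells stably expressing hTDP1, seeded 400/well; qHTS titration format.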
ELG1 repair inh: ELG1-dependent DNA repair inhibition; HEK293T ELG1-luciferase reporter, luminescence, 16 h; DNA damage induced by 5-fluorouridine; Potency, µM (doses to about 46.1 µM), without a hit: at the top dose activity change, negative = inhibition, hits mostly inhibitors; 330,000 compounds, 2.3% hits; AID 504467; also: potency is read from the fitted curve at half-maximal effect; nearly all actives have a fitted effect of over 55% in size
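Overnight (16 hr) co-exposure of 2,000 cells/well to 5-fluorouridine and compound at 37 °C preceded detection. Luciferase was quantified via ONE-Glo luminescence; loss of signal denotes inhibition.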
IL1B secr inh: inhibitors of inflammasome signaling (IL-1 beta secretion). 360,000 compounds, 4.7% hits. THP-1 LPS/ATP IL-1B secretion, AlphaLISA, 16 h; stronger effect = lower value. activity change, % at 57.5 µM. AID 743279; in the data active = activity change below about -50%; inconclusive = mostly about -30% to -49%
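Secreted IL-1B measured by AlphaLISA bead assay after 16 h compound exposure of THP-1 cells; compounds (final up to 57.5 uM) added 1 h before LPS (250 ng/mL) and ATP (1.25 mM) stimulation; lower signal means less secretion.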
TDP1 cell noCPT: qHTS for Inhibitors of human tyrosyl-DNA phosphodiesterase 1 (TDP1): qHTS in cells in absence of CPT; DT40 Tdp1-/- hTDP1 cells, no CPT, ATP luminescence, 48 h; AID 686978, 2013; Potency, µM (top dose mostly 46.2 µM), for the others: at the highest dose activity change, negative = growth inhibition, hits mostly inhibitors; 420,000 compounds, 15% hits; also: potency is read from the fitted curve at half-maximal effect; nearly all actives have a fitted effect of over 55% in size
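Growth kinetics read by CellTiter-Glo luminescence after ≥48 hr at 37 °C. Cells: DT40 Tdp1-/- stably carrying human TDP1, 400 per well, compound exposure in the absence of CPT (DMSO vehicle).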
VP16 counter: counter-screen for ROR gamma inhibitors: Gal4-VP16 reporter; 310,000 compounds, 3.5% hits; Drosophila S2 Gal4-VP16 UAS-luciferase, luminescence, 20 h; AID 2546; Potency, µM (highest dose often 53.6 µM), inactives show at the highest dose activity, negative = inhibition, most hits filed as inhibitors;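 also: Gal4-VP16 expression switched on by copper sulfate through the metallothionein promoter; potency is read from the fitted curve at half-maximal effect; nearly all actives have a fitted effect of over 50% in size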
* marks the source's active call; other numbers are inactive results; ? = inconclusive; . = not tested or not shown; [ ] = another dose, or the depositor's remark. In the library only some 21% were active in any assay of this set; here they are far more common. Unless noted, calls follow the shape of the dose curve; as a rule, active = well fitted curve in the direction sought with a large enough effect; inconclusive = small, poorly fitted or top-dose-only effect, or another doubt; inactive = no such curve, though single readings can be large; an effect the other way counts as inactive or inconclusive. % is scaled to controls: 0 for no effect and ±100 for the full control effect.

SMILES	RORgamma inh	DT40 TDP1 CPT	ELG1 repair inh	IL1B secr inh	TDP1 cell noCPT	VP16 counter
COc1ccc(C)cc1NC(=O)N1CCC(CN2CCC(C)CC2)CC1	.	1%	.	.	1%	.
Cc1cc(C(=O)N/N=C/c2ccc(OC(=O)c3ccccc3Br)cc2)n[nH]1	-10%	?	11%	-9	?	-1%
Cc1ccc2oc(=O)c3cnn(CC(=O)N4CCN(c5ccccc5)CC4)c3c2c1	6%	?	10%	1	10µM*	4%
CCOCCc1nnc(NC(=O)C(=O)c2cc(C)n(-c3cccc(Cl)c3)c2C)s1	.	-20%	.	.	?	.
COc1cc(-c2cc(C)c3cccc(OC)c3n2)cc2c1OCCN(C(=O)CCn1nc(C)cc1C)C2	.	-15%[9.04 µM]	.	.	18µM*	.
Cn1ccs/c1=N\C(=O)Nc1ccccc1	-41%	-4%	?	6	-29%	-17%
COc1cccc(OCc2cc(=O)n3cc(C)sc3n2)c1	.	-25%	.	.	?	.
Cc1nn2c(N)c(-c3ccccc3)cnc2c1-c1ccc(Cl)cc1	-25%	16µM*	?	-69*	?	?
Nc1nccs1	3%	-2%	.	.	-19%	-7%
Cc1cc(C)nc(/N=C(\N)Nc2ccc3c(c2)OCCO3)n1	12%	21µM*	6%	-78*	?	-7%
Cc1ccc(Sc2c(C)nn(C(C)(C)C)c2OC(=O)C(C)(C)C)cc1	.	-23%	.	.	?	.
CC12CCC(c3c(C(=O)O)nn(-c4ccccc4)c31)C2(C)C (stereo not drawn)	7%	0%	0%	-4	3%	-6%
CCOc1cc(N2CCOCC2)c(OCC)cc1NC(=O)COC(=O)c1ccc(Cl)cc1N	.	5.8µM*	-11%	51	?	.
CCOc1ccc(CCNC(=O)COC(=O)c2cccc(OC)c2O)cc1OCC	6%	4%	-19%	-15	23%	7%
O=c1[nH]nc(Cc2ccc(-c3cccc(Cl)c3)o2)c2ccccc12	16%	16µM*	-9%	53	?	-6%
Clc1cc(Sc2ccc(Br)cc2)nnc1-c1ccccc1	26%	?	-8%	-19	29µM*	-8%
COc1ccc(NS(=O)(=O)c2ccc3nc(COc4cccc5ccccc45)[nH]c3c2)cc1	?	16µM*	23µM*	-16	21µM*	-8%
Cc1c(C(=O)Nc2ccc(S(=O)(=O)N(C)C3CCN(C)CC3)cc2)oc2c(Cl)cccc12	.	?	-21%	-96*	?	.
Brc1ccc(CN2C3=NCCCN3c3ccccc32)cc1	15%	16µM*	-19%	-55*	?	1%
CCN(CC)C(=O)C1c2ccccc2Oc2ccccc21	-35%	?	-11%	-15	?	0%
O=C(NCCn1cc(SCc2ccccc2F)c2ccccc21)c1c(F)cccc1F	?	?	?	?	23µM*	?
COc1ccc(C(=O)Nc2cccc3nc(C)ccc23)c(OC)c1	1%	?	0%	-9	?	-3%
CC1CN(C(C)C)C(=S)NC1=O (stereo not drawn)	.	6%	.	14	-7%	.
Cc1cc(C)cc(N(CC(=O)NCc2cccnc2)S(C)(=O)=O)c1	14%	-9%	-1%	13	-16%	-5%
COc1ccc(-c2c(C#N)c(SCC(=O)Nc3ccccc3C)nc(C)c2C(=O)Nc2ccccc2)cc1OC	.	-3%	.	.	-2%	.
SMILES	RORgamma inh	DT40 TDP1 CPT	ELG1 repair inh	IL1B secr inh	TDP1 cell noCPT	VP16 counter
CCn1c2c(c(=O)n3ncc(C(=O)N4CCN(c5ccc(C(C)=O)cc5)CC4)c13)CN(Cc1ccc(OC)cc1)CC2	.	4.1µM*	.	.	2.6µM*	.
COc1cccc(CN2CCOc3ccc(C(O)c4cccnc4)cc3C2)c1 (stereo not drawn)	.	-1%[9.04 µM]	.	.	-1%	.
CCCCN(C)C(=O)CN1C(=O)CCn2nc(-c3cn(C)c4ccccc34)cc21	.	?	.	.	-30%	.
COC(=O)C1=NN(C(=O)c2cccc(Cl)c2)C(O)(C(C)(C)C)C1 (stereo not drawn)	5µM*	-1%	15%	44	-20%	?
COc1ccc(CNC(=O)C(C)N2Cc3ccccc3C2=O)cc1 (stereo not drawn)	.	-3%	.	.	-20%	.
CC1(C)CC23C(=O)CCC(O)C2(C)CCC13 (stereo not drawn)	-15%	-6%	.	.	-6%	-1%
C#CCN(C[C@@H]1[C@@H](OC(=O)NCc2ccccc2F)[C@@H](OC(=O)NCc2ccccc2F)Cn2c(=O)n(CCCCCC)c(=O)n21)S(=O)(=O)c1ccc(C)cc1	.	?	.	?	12µM*	.
CCOc1ccc2nc(N3CCC(C(=O)N4CCN(c5ccccn5)CC4)CC3)sc2c1	?	5.8µM*	12µM*	-7	6.5µM*	-10%
CC(=O)NC12CC3CC(C1)CC(C(=O)Oc1ccc(N(C)S(=O)(=O)c4cc(C)ccc4C)cc1)(C3)C2	.	?	-4%	-25	16µM*	.
Cc1cccc(C)c1NC(=S)N/N=C/c1c(Cl)cccc1Cl	0.5µM*	?	6%	4	21µM*	2.5µM*
Cc1noc(C)c1CCC(=O)NC1CCCN(Cc2ccc(CC(C)C)cc2)C1 (stereo not drawn)	8%	18µM*	?	-21	15µM*	-2%
CC(C)[C@H](N)c1nnc(SCC(=O)c2ccc(Cl)cc2)o1	0%	12µM*	24%	-10	13µM*	8%
Cc1ccc(NC(=O)CSc2cn(CC(=O)N3CCOCC3)c3ccccc23)cc1Cl	.	21µM*	.	.	21µM*	.
CN(C)CCNc1ncnc2c1ncn2[C@H]1CN(Cc2ccc(Cl)cc2)C[C@@H](CO)O1	.	?	.	13	-25%	.
O=C(NCCOc1ccccc1)C1=CC=CN2CCS(=O)(=O)N=C12	.	-11%	?	-4	-3%	.
COc1cccc(CN(C)C(=O)c2cccc(S(=O)(=O)Nc3cccc(C)c3)c2)c1OC	.	23µM*	.	-12	16µM*	.
CC(=O)N1N=C(c2ccco2)CC1c1cccs1 (stereo not drawn)	-5%	?	11%	7	-14%	11%

Screens (PubChem)
